Compound activity (PubChem)
This excerpt belongs to a sample that is enriched for hits.
Pf Dd2 inh: qHTS Primary assay for Inhibitors of Plasmodium falciparum Dd2 growth in vitro; P. falciparum Dd2 growth, SYBR Green, 72 h; Potency, µM (top dose mostly 28.9 µM), for the others: at the top dose activity, negative = inhibition, hits mostly inhibitors; 120,000 compounds, 4.3% hits; active = well fitted inhibition curve with a large enough effect;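 note: plate controls were DMSO vehicle for no effect and reference drug for full effect; nearly all actives have a fitted effect of over 65% in size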
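Readout: SYBR Green fluorescence, 485 nm excitation, 535 nm emission, after ~16 h lysis at 37C. Before that, Dd2-infected red cells (2.5% hematocrit) grew 72 h with compound, 29 uM top final concentration.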
Active calls of the source: *; i = inactive; [ ] = remark or other dose. Potency is the fitted concentration of half-maximal effect.

SMILES | Pf Dd2 inh
CCOC(=O)c1ccccc1NC(=O)CN1C(=O)CC(c2ccccc2)Sc2ccccc21 (configuration not stated) | i
NC(=O)c1cccc(CN2CCC3(CC2)Cc2ccccc2N(C(=O)c2ccc(Cl)cc2)C3)c1 | 11µM*
Cc1cc(F)ccc1CN1CCC(CO)(CN2CCCC2)CC1 | i
Cc1ncsc1C(=O)N1CCC(C(=O)O)(n2ccc(-c3ccco3)n2)CC1 | -6%
CCOC(=O)N1CCc2c(sc3c2c(=O)n(CCc2ccccc2)c(=O)n3CC(=O)Nc2ccccc2C)C1 | 0%
CCOc1ccc(-c2nc(-c3nnn4c3COC(c3ccc(OC)cc3)C4)no2)cc1 (configuration not stated) | i
O=C(N1CCC2(CC1)CC(Cc1nc(-c3cccnc3)no1)CCO2)C1(c2ccccc2)CC1 (configuration not stated) | 7.9µM*
COc1ccccc1C(=O)N1CCN(Cc2cc(=O)oc3cc(C)ccc23)CC1 | -4%
COc1cccc(-c2nc(N3CCOCC3)cc3c2CN(CC2CC2)C3=O)c1OC | 4%[44.1 µM]
CN(C)C(=O)CO[C@@H]1COCC[C@H]1NC(=O)c1cccc(-n2cccn2)c1 | -3%
O=C1NC(=NC2CCCCC2)C2(CCCN(CC3CCCCC3)C2)N1c1cc(F)cc(F)c1 (configuration not stated) | 7.9µM*
O=C(c1ccn(C(F)F)n1)N1CCc2nc(-c3ccc(Cl)cc3)[nH]c2C1 | 13µM*
CC(C)c1ccc(NC(=O)Cn2c(=O)n(CC3CCC(C(=O)NCCc4ccccc4)CC3)c(=O)c3ccccc32)cc1 (configuration not stated) | 3.2µM*
CNC(=O)CN1CCCC(N2CCN(c3cccc(C(F)(F)F)c3)CC2)C1 (configuration not stated) | -23%
CCOC(=O)c1ccc(Nc2nc(N)c3cc(OC)c(OC)cc3n2)cc1 | 1.3µM*
CN(CC1CCOCC1)C(=O)c1ccsc1 | -3%
COCc1noc([C@@H]2CC(F)(F)CN2C(=O)Cc2ccccc2F)n1 | 7%
CCCNC(=O)C(NC(=O)c1cccc(OC)c1)C1CCN(C(=O)COC)CC1 (configuration not stated) | 13%
COCc1nc(-c2ccc(OC3CN(Cc4cccs4)C3)cc2)no1 | -5%
O=C(c1ccc(F)cc1)N1CCCC2(CNc3ccccc3[S+](=O)([O-])N2)C1 (configuration not stated) | -6%
Cc1ccc(S(=O)(=O)c2nnn3c2nc(NC(C)c2ccccc2)c2sccc23)cc1 (configuration not stated) | 10µM*
COc1cc2c(cc1OC)C(C[C@H]1CN(S(=O)(=O)c3ccc(C#N)cc3)CC[C@H]1CC(=O)O)=NCC2 | -8%
Cc1cc(=O)n(CC(=O)N2CCN(c3ccccc3F)CC2)c(-c2ccc(F)cc2)n1 | 29%
Cc1cc(Br)ccc1NC(=O)Cn1nc2c(cc1=O)CCCCC2 | -18%
O=C1NC(=NC2CCCCC2)C2(CCN(CC3CCCCC3)CC2)N1c1cc(F)cc(F)c1 | 10%
SMILES | Pf Dd2 inh
CCOc1ccc(C(=O)c2cn(CC(=O)Nc3cc(OC)ccc3OC)c3cc(OC)c(OC)cc3c2=O)cc1 | i
CC(C)c1cnc(C2CCCN(C(=O)OC(C)(C)C)C2)[nH]1 (configuration not stated) | 11µM*
O=c1cccc2n1CC1CC2CN(Cc2cc3n(n2)CCNC3)C1 (configuration not stated) | 3%
CCn1ncc(N2CCCC(CC(=O)NCc3ccccc3OC)C2)cc1=O (configuration not stated) | -17%
CCN1CC2(CCN(C(=O)c3ccc4c(c3)ncn4CCO)CC2)OC1=O | 2%
O=C1CCSC2(C(=O)N(Cc3ccc(F)cc3)c3ccccc32)N1c1ccc(F)c(F)c1 (configuration not stated) | -6%
NCCc1cccc(CN2CCC(OCc3ccccc3)CC2)c1 | 4.5µM*
O=C1NCCCCCCN(Cc2ccncc2)[C@@H]2CN(S(=O)(=O)c3ccccc3)CC[C@H]12 | 10µM*
COc1ccc(NC(=O)Cn2nc(C(F)(F)F)c3c2CCCC3)cc1OC | -7%
O=C1CCN(C(=O)C2CCN(C(=O)C3CCCC3)CC2)CCCCCCN1 | 10%
Cc1ccc(-n2nc3c(N4CCCC(C(=O)NCc5ccc(Cl)cc5)C4)nnc(C)c3c2C)cc1 (configuration not stated) | -14%
COc1ccc(C(=O)N2C[C@@H](F)C[C@H]2C(=O)N2CCCCC2)cc1 | 3%
O=C(NC1CCN(c2cc(-c3ccccc3)[nH]n2)C1)c1ccc2cc[nH]c2c1 (configuration not stated) | -24%
CCOc1cc(C2C(C(=O)OC)=C(C)NC3=C2C(=O)c2ccccc23)c(Br)cc1O (configuration not stated) | -6%
CCOc1ccc2c(n1)CCN(C(=O)Nc1ccccc1C)C2 | 18%
CCn1cc(-c2c(-c3ccccc3)ncn2C(CO)C(=O)O)cn1 (configuration not stated) | -7%
O=C(CSc1ncc(CO)n1Cc1ccccc1)Nc1nc2ccccc2s1 | -33%
O=C1COCCN1c1cc(-c2cccc(F)c2)cn2cncc12 | 10%[44.1 µM]
COCCN1C(=O)CC[C@]2(C(=O)N(C)CCc3ccncc3)CCCC[C@@H]12 | -18%
COc1cccc(NC(=O)Nc2cc(-c3cn4cccnc4n3)ccc2OC)c1 | i
CCC(Sc1nc2c(sc3ccccc32)c(=O)n1CCc1ccccc1)C(=O)N(CC)CC (configuration not stated) | 24%
CC(C)c1noc(C2CCCN(Cc3cccnc3)CCC(=O)NCC2)n1 (configuration not stated) | 0%
O=C1OCC2(CCN(Cc3ccn[nH]3)C2)N1Cc1ccccc1 (configuration not stated) | -9%[44.1 µM]
COc1cc(NC(=O)N[C@H]2CO[C@H]3[C@@H]2OC[C@@H]3Nc2nccc(-c3ccc(N(C)C)cc3)n2)cc(OC)c1 | 13µM*
CCN(CC)C(=O)C[C@@H]1c2nc(NC(=O)c3cccs3)sc2C[C@@H]2[C@](C)(CO)[C@H](O)CC[C@]21C | 4µM*
SMILES | Pf Dd2 inh
O=C1N(Cc2cccc(F)c2F)CCCC1(O)CN1CCNCC1 (configuration not stated) | -2%
Cc1ncccc1OC1(C(=O)N2CCCC2c2nc(C(C)C)no2)CCNCC1 (configuration not stated) | -5%
O=C(Cn1cccc1-c1nc(-c2ccc(F)cc2)no1)NCc1ccc(F)cc1 | 6%
CC(=O)N[C@H]1CN(S(=O)(=O)c2ccc(C)c(F)c2)C[C@@H]1C(C)C | 4%
COc1cc(F)c(-c2nccn2CC(O)c2ccccc2)cc1OC (configuration not stated) | -24%
CCN(CC)c1ccc(NC(=O)Cn2c3ncccc3c(=O)n2-c2ccccc2)c(C)c1 | 7%
O=C(c1ccc2ccccc2n1)N1C[C@@H](CO)[C@H](c2ccncc2)C1 | -29%
CC(C)NC(=O)[C@@H]1C[C@H](N)CN1C(=O)c1ccc(-n2cnnn2)cc1 | -1%
O=C([C@@H]1C[C@@H](c2ccc(F)cc2)N(Cc2ccccc2)C1)N1CCN(c2ccccn2)CC1 | 7.1µM*
COCCNC(=O)c1ccc(-n2c(-c3ccccc3)cc3c2CCCCC3)cc1 | -21%
COc1ccc(CN2CCC(CO)(CN3CCCC3)CC2)c(OC)c1C | i
Cc1ccc(C#N)c(N2CCCC(c3nccn3CC3CCC3)C2)n1 (configuration not stated) | i
